For one compound, normalized growth results are on record in PubChem BioAssay AID1159580 (chemical genetic matrix, 2015).

Structures are written as SMILES. In all, about 5,500 compounds went through this assay and about 2,000 (36%) were called active. Inconclusive results (about 18%) are left out. Some of the results follow. A number with no mark means an inactive call. Cut-off read from the data, not from the text of the source: active = normalized growth mostly below about 0.91 (no sharp cut-off); inconclusive = no clear call, values can overlap the other calls; inactive = mostly above about 0.92.

The assay is described as follows: chemical genetic growth profiling, strain panel (AID 1159580).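 Note: tested at 20 µM; growth read once vehicle control cultures reached saturation at 30 °C; 1 = growth at the plate median or of vehicle wells; lower values mean less growth of the strain.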 The following applies: S. cerevisiae deletion strains, growth OD.

Turning to `O=Nc1ccc2oc(=O)ccc2c1`, the normalized growth runs as follows: (locus YAL013W, strain DEP1, hits give low values) 0.945; (locus YAL040C, strain CLN3, hits give low values) 0.985; (locus YCL061C, strain MRC1 (second series), hits give low values) 0.973; (locus YDR363W, strain ESC2, hits give low values) 0.917; (locus YER002W, strain NOP16, hits give low values) 1.01; (locus YGR078C, strain PAC10, hits give low values) 0.98. Besides, the normalized growth is 0.846 (active) (locus YGR229C, strain SMI1, hits give low values); 0.989 (locus YMR263W, strain SAP30, hits give low values); 0.994 (locus YNL175C, strain NOP13, hits give low values); 0.989 (locus YNL197C, strain WHI3, hits give low values); 0.995 (locus YNL224C, strain SQS1, hits give low values); 1 (locus YNL322C, strain KRE1, hits give low values). Besides, the normalized growth reads like this: (locus YOR083W, strain WHI5 (second series), hits give low values) 0.906; (locus YPL055C, strain LGE1, hits give low values) 0.896; (locus YPL241C, strain CIN2, hits give low values) 0.999.
